The first experiment relates to FXR:RXRa (NR concentration 270 nM, RXRa partner concentration 90 nM). The experiment is described as follows: PBM binding z-score (relative to random genomic background probes); higher = stronger binding; sequences stand for … in GC…GCGATTGACAGCGTAGAATGAAGG
In outline: (§1)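 Custom Agilent 4×180K protein-binding microarrays carried double-stranded probes. Their 34-nt variable regions held direct-repeat seeds, single-nucleotide variants, half-site ablations and random human genomic background sequences. Arrays were incubated 1 h with ligand-free nuclear receptor dimers in PBS pH 7.4, 2% milk, 0.02% Triton X-100, 1 mM DTT, 0.2 mg/mL BSA and 0.4 mg/ml salmon testes DNA. Antibodies against each partner (one per run) detected binding, and scanned fluorescence was regression-normalized. Binding z-scores use random background probes as reference.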
Regarding ATGTCTAGGTAAAGTTCAGTGAAAGATCGATAGA, the PBM binding z-score amounted to 1.21.

TATTGTAGATCAACAGGAGGTTAAGAAAGATCGA came in with a PBM binding z-score of 0.217.

As to ATCGAGAGGTCGAGGTGAGTATAGAGAAAGGGAA, the PBM binding z-score was determined as 2.84.

Sequence TCTTGTAGATTAACAGGAGGTTAAGAAAGATCGA displayed a PBM binding z-score of 0.498.

As for CAAACTTGGTCACCGGAAGGTCAAAGTCCGCATG, the PBM binding z-score is 3.58.

The sequence TAGCCTAGGTCATGCGGGCCAGTATCGTGTCGGC came in with a PBM binding z-score of 3.99.

Take TCATATAGGTAAATGTGAAAGTCGAACGATATGA: the PBM binding z-score was 0.203.

Turning to TAGCCAAGGTCATGGGCCAGTATACCACGCGAAC, the PBM binding z-score is 7.33.

As for ATTTCTAGGTAAAGTTCAGTGAAAGATCGATAGA, the PBM binding z-score was found to be 1.69.

In turn, ACTAGGAGGCCAAGGGTCACTCAAGATTAGTCCG registered a PBM binding z-score of 2.82.

Consider CCGACTGGGGCATAAGGATACCATAAGCCAGCCC, for which the PBM binding z-score is -0.174.

Sequence TCGACTAGGTTACCAATGGGGCATTCAGCTTTCT yielded a PBM binding z-score of 0.55.

TCTTGTAGATCGGCAGGTTAAGAAAGCTGGCCAA: the PBM binding z-score stood at 0.24.

CAAACTAGGTCACGAAAGATCAAAGTCGAATGAC had a PBM binding z-score of 4.53.

Consider TCTTGTAGATCAGCAGGTTAAGGAAGCTGGCCAA, for which the PBM binding z-score came out at 0.249.

Turning to GCGACTGGGGCATCAGCAGGTTACCAAAACTTAA, the PBM binding z-score is -0.46.

In turn, CCTCGGAGGACAGAAGGTCAGAGCCGTCCGCTTT had a PBM binding z-score of 1.62.

ATTGAAAGGTCGACGAGGTGAGTATACACCGTTT registered a PBM binding z-score of 4.73.

In the case of CCTATTGGGCCAAAGGTCATTGATTCCAATGCTC, the PBM binding z-score stood at 4.7.

As for AATACAGGGTCACTAGGCGAGAGTAGGTACGAAT, the PBM binding z-score was determined as 6.08.

In turn, ACTAGTTGGTGAGCTGAGGTCACACACAATTCGG gave a PBM binding z-score of 2.78.

In turn, TCATATAGGTAAAGGTGAAAGGCGAACGATATGA returned a PBM binding z-score of 0.813.

In turn, TCTGCTAGGTCAGTTGGTCCGCTAACGAGCTGCC had a PBM binding z-score of 0.769.

On to CGAACTCGGTCAAGGACAGTGAATCTCCGCACGC, for which the PBM binding z-score is 0.923.

CCTCGCAGGCCAATCTGGGTCACTCAAGGCTTGA returned a PBM binding z-score of 0.68.

TCATAGAGGTAAAGGTGAAAGTCGAACGATATGA displayed a PBM binding z-score of 1.13.

CCTAGTGGGCCATCAGGTCATTGATATCAACGTT had a PBM binding z-score of 1.47.

For ATCGAAAGGTGGAAGGTGAGTATACCCACCCGAA, the PBM binding z-score was determined as 0.216.

In turn, AGAATGAGGTTATACGTAGATCAGGGGAGAAAGT showed a PBM binding z-score of 1.99.

The sequence TCTATTAGTTGATTAGGGCAACCGCAACAGCGGA gave a PBM binding z-score of 0.86.

Turning to ACTTACGGGTTAACGAGGTTATAGCACGCGTATA, the PBM binding z-score was 2.07.

As to CGAACTGGGTCAGAACAGGACAGTGAAGGATGAT, the PBM binding z-score was 0.455.

TCATATAGGCAAACAGGTGAAAGTCCGTAAGTTA had a PBM binding z-score of 0.489.

On to GCACCAAGGTGAATAGGTCGTTGATGAGTAGGCG, for which the PBM binding z-score was determined as 0.712.

Take AGAATGAGGTTATTAAGATCAGGGTATTGCGGTC: the PBM binding z-score was 1.3.

With GCTTGTAGATCAAGGGTAAGAAAGACTAAGCTAA, the PBM binding z-score was -0.663.

The sequence ACAGACAGGTGAGTGAAGGTAACTTAGCTGGACG came in with a PBM binding z-score of 0.0414.

Sequence GCATATAGGTAATACAAGGTGAGAGTCCGATTGT displayed a PBM binding z-score of 0.288.

Sequence TCTCGGAGGACACGAAGGGCAGAGCTTTCCAGAG returned a PBM binding z-score of 0.172.

Sequence CCTGCTAGGTCGTGGTCAGCTAATCTACAGTATG registered a PBM binding z-score of 0.204.

Another experiment deals with LXRa:RXRa (NR concentration 270 nM, RXRa partner concentration 90 nM). The description is as above. In outline: as §1
For ATGTCTAGGTAAAGTTCAGTGAAAGATCGATAGA, the PBM binding z-score was found to be 1.74.

As for TATTGTAGATCAACAGGAGGTTAAGAAAGATCGA, the PBM binding z-score turned out to be 1.55.

The sequence ATCGAGAGGTCGAGGTGAGTATAGAGAAAGGGAA had a PBM binding z-score of 2.37.

For TCTTGTAGATTAACAGGAGGTTAAGAAAGATCGA, the PBM binding z-score was 1.41.

Sequence CAAACTTGGTCACCGGAAGGTCAAAGTCCGCATG gave a PBM binding z-score of 3.72.

TAGCCTAGGTCATGCGGGCCAGTATCGTGTCGGC yielded a PBM binding z-score of 3.03.

Turning to TCATATAGGTAAATGTGAAAGTCGAACGATATGA, the PBM binding z-score was determined as 0.245.

TAGCCAAGGTCATGGGCCAGTATACCACGCGAAC registered a PBM binding z-score of 5.41.

As for ATTTCTAGGTAAAGTTCAGTGAAAGATCGATAGA, the PBM binding z-score worked out at 2.17.

ACTAGGAGGCCAAGGGTCACTCAAGATTAGTCCG came in with a PBM binding z-score of 3.11.

For CCGACTGGGGCATAAGGATACCATAAGCCAGCCC, the PBM binding z-score is -0.373.

TCGACTAGGTTACCAATGGGGCATTCAGCTTTCT: the PBM binding z-score came to 1.5.

The sequence TCTTGTAGATCGGCAGGTTAAGAAAGCTGGCCAA displayed a PBM binding z-score of 0.472.

For CAAACTAGGTCACGAAAGATCAAAGTCGAATGAC, the PBM binding z-score came to 5.

TCTTGTAGATCAGCAGGTTAAGGAAGCTGGCCAA gave a PBM binding z-score of 0.362.

On to GCGACTGGGGCATCAGCAGGTTACCAAAACTTAA, for which the PBM binding z-score was -0.0944.

On to CCTCGGAGGACAGAAGGTCAGAGCCGTCCGCTTT, for which the PBM binding z-score is 1.72.

ATTGAAAGGTCGACGAGGTGAGTATACACCGTTT gave a PBM binding z-score of 3.32.

On to CCTATTGGGCCAAAGGTCATTGATTCCAATGCTC, for which the PBM binding z-score was 5.15.

Turning to AATACAGGGTCACTAGGCGAGAGTAGGTACGAAT, the PBM binding z-score amounted to 4.92.

As for ACTAGTTGGTGAGCTGAGGTCACACACAATTCGG, the PBM binding z-score came to 2.49.

With TCATATAGGTAAAGGTGAAAGGCGAACGATATGA, the PBM binding z-score came out at 1.12.

TCTGCTAGGTCAGTTGGTCCGCTAACGAGCTGCC yielded a PBM binding z-score of 0.595.

On to CGAACTCGGTCAAGGACAGTGAATCTCCGCACGC, for which the PBM binding z-score was 0.427.

Sequence CCTCGCAGGCCAATCTGGGTCACTCAAGGCTTGA showed a PBM binding z-score of 1.48.

Sequence TCATAGAGGTAAAGGTGAAAGTCGAACGATATGA gave a PBM binding z-score of 1.35.

On to CCTAGTGGGCCATCAGGTCATTGATATCAACGTT, for which the PBM binding z-score is 1.04.

The sequence ATCGAAAGGTGGAAGGTGAGTATACCCACCCGAA showed a PBM binding z-score of 0.0772.

Consider AGAATGAGGTTATACGTAGATCAGGGGAGAAAGT, for which the PBM binding z-score came out at 1.93.

For TCTATTAGTTGATTAGGGCAACCGCAACAGCGGA, the PBM binding z-score amounted to 0.405.

For ACTTACGGGTTAACGAGGTTATAGCACGCGTATA, the PBM binding z-score worked out at 2.74.

Sequence CGAACTGGGTCAGAACAGGACAGTGAAGGATGAT came in with a PBM binding z-score of 0.381.

As to TCATATAGGCAAACAGGTGAAAGTCCGTAAGTTA, the PBM binding z-score is 0.602.

Take GCACCAAGGTGAATAGGTCGTTGATGAGTAGGCG: the PBM binding z-score came out at 0.592.

Take AGAATGAGGTTATTAAGATCAGGGTATTGCGGTC: the PBM binding z-score turned out to be 1.29.

Consider GCTTGTAGATCAAGGGTAAGAAAGACTAAGCTAA, for which the PBM binding z-score is -0.469.

In turn, ACAGACAGGTGAGTGAAGGTAACTTAGCTGGACG showed a PBM binding z-score of 0.0601.

Turning to GCATATAGGTAATACAAGGTGAGAGTCCGATTGT, the PBM binding z-score was found to be 0.937.

On to TCTCGGAGGACACGAAGGGCAGAGCTTTCCAGAG, for which the PBM binding z-score is -0.265.

As for CCTGCTAGGTCGTGGTCAGCTAATCTACAGTATG, the PBM binding z-score is 0.138.
